Results taken from PubChem BioAssay (EPA / NIEHS).
Inconclusive results are not listed. The source holds several records for some structures; these can differ, active in one and inactive in another. Calls of active or inactive are those of the source. Rule for the calls: active = hit-call score of the fitted dose curve at least 0.9, where 1 is the maximum; inconclusive = response in the unintended direction; inactive = score below 0.9.

Experiments:
[1] = biological target: human Esterase Plasma (ES), BCHE (gene 590) (UniProt P06276); assay: NVS_ENZ_hES: NovaScreen (NVS) Enzymatic Assay for human Esterase Plasma (ES) (AID 2283157)
Sequence of human Esterase Plasma (ES), BCHE (gene 590) (P06276 whole entry, looked up): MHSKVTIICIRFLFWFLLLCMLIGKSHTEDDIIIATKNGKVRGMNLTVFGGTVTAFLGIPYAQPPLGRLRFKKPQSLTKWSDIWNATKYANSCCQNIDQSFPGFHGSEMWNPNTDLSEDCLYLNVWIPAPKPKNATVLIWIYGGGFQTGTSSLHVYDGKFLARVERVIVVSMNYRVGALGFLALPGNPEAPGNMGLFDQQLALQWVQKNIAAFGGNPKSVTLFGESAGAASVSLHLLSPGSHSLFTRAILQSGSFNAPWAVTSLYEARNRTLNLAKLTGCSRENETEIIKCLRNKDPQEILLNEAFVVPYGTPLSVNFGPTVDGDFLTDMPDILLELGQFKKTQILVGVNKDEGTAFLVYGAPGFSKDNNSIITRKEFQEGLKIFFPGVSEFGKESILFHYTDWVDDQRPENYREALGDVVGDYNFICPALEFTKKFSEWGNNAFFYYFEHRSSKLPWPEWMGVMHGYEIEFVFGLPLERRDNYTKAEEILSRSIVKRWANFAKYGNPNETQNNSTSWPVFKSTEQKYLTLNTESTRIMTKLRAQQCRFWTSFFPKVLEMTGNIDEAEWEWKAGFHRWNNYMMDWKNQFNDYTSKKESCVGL
Outline: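 Esterase from human plasma, cell-free, colorimetric absorbance read 0.25 h after dosing. Screened at 25 uM in duplicate, with threshold-passing chemicals run in concentration-response up to 50 uM; loss of signal fitted versus DMSO.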

[2] = biological target: rat Adrenergic Receptor, Alpha 2 (Adra2), Non-selective Binding, Adra2a (gene 25083) (UniProt P22909); assay: NVS_GPCR_rAdra2_NonSelective: NovaScreen (NVS) G Protein-Coupled Receptor Assay for rat Adrenergic Receptor, Alpha 2 (Adra2), Non-selective Binding (AID 2283299)
Outline: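 Rat cortical membranes, radioligand competitive displacement read by filter-based scintillation counting 1.25 hours after dosing. Primary screen in duplicate at 25 uM; actives followed up in concentration series.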

[3] = system: guinea pig Dopamine Transporter (DAT), gene 100714898; assay: NVS_TR_gDAT: NovaScreen (NVS) Transporter Assay for guinea pig Dopamine Transporter (DAT) (AID 2283369);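 note: active compounds lower bound radioligand signal relative to DMSO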
Outline: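 Primary pass: duplicate wells at 25 uM, threshold e.g. 30% inhibition. Follow-up: singleton concentration-response, highest 50 uM. Radioligand binding on guinea pig striatal membranes, 2 h, filtration scintillation detection.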

[4] = biological target: rat Serotonin Transporter (SERT), Slc6a4 (gene 25553) (UniProt P31652); assay: NVS_TR_rSERT: NovaScreen (NVS) Transporter Assay for rat Serotonin Transporter (SERT) (AID 2283375)
Sequence of rat Serotonin Transporter (SERT), Slc6a4 (gene 25553) (P31652 whole entry, looked up): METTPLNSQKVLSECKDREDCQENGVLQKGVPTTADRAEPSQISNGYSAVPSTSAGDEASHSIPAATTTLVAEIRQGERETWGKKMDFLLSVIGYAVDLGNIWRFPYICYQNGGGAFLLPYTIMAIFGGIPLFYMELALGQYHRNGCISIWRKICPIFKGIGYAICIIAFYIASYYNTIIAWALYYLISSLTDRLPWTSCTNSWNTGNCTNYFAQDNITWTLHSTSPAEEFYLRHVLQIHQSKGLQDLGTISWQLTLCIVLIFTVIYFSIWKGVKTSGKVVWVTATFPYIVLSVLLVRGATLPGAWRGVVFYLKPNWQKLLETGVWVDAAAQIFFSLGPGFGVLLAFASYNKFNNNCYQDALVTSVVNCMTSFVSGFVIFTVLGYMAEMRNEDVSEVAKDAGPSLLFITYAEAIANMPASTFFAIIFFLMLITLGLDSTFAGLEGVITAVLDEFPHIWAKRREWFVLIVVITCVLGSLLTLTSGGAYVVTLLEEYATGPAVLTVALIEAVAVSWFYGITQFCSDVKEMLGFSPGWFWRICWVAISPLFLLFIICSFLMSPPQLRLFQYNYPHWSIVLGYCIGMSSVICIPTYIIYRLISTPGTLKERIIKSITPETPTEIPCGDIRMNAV
Outline: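 Using rat forebrain membrane SERT, test chemicals compete with a radioligand for 1 hour, and bound counts are taken by filter-based scintillation. Screening starts at 25 uM in duplicate, followed by concentration series for actives.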

[5] = CCTE_Shafer_MEA_dev_bursting_electrodes_number: CCTE's Neural Network Formation Assay for Number of Bursting Electrodes, Shafer Lab (AID 2284043)
Outline: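 Primary rat cortical neurons plated on 16-electrode MEA wells, exposed from day 0 with compound renewed at DIV 5 and 9. Electrodes bursting ≥1 burst per 2 min counted on days 5, 7, 9 and 12; trapezoidal AUC across days, fitted for loss versus DMSO.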

[6] = biological target: human Dual Specificity Protein Phosphatase 3 (DUSP3), DUSP3 (gene 1845) (UniProt P51452); assay: NVS_ENZ_hDUSP3: NovaScreen (NVS) Enzymatic Assay for human Dual Specificity Protein Phosphatase 3 (DUSP3) (AID 2283152);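 note: phosphatase activity of recombinant human DUSP3 on a fluorogenic substrate without cells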
Outline: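 Cell-free assay with recombinant human DUSP3 and fluorogenic substrate, read by fluorescence intensity. Primary screen ran duplicate at 25 uM; actives followed up in concentration series; loss of signal versus DMSO scored.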

[7] = biological target: human Beta-secretase (BACE), BACE1 (gene 23621) (UniProt P56817); assay: NVS_ENZ_hBACE: NovaScreen (NVS) Enzymatic Assay for human Beta-secretase (BACE) (AID 2283140);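 note: hits are inhibitors that reduce fluorescent substrate signal versus DMSO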
Sequence of human Beta-secretase (BACE), BACE1 (gene 23621) (P56817 whole entry, looked up): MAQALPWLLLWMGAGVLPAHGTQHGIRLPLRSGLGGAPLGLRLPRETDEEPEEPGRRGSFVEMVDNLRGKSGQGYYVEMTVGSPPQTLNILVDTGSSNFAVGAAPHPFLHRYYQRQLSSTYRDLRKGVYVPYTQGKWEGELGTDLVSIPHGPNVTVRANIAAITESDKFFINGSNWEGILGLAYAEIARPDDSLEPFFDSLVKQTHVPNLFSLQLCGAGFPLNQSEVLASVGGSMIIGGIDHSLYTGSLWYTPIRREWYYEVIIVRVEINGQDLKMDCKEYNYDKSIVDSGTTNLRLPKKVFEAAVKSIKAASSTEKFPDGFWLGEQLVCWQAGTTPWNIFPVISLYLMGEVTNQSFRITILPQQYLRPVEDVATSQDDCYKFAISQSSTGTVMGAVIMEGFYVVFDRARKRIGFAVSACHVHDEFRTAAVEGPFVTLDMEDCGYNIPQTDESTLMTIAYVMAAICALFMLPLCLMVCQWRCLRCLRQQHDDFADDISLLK
Outline: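 Cell-free fluorescence-intensity assay of recombinant BACE1 expressed in SF9 cells, read 1 hour after dosing. Loss of signal indicates reduced protease activity, fitted relative to DMSO negative control. Primary screen at 25 uM in duplicate; actives followed in concentration series.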

[8] = biological target: Retinoic acid receptor alpha (Homo sapiens) (UniProt P10276); assay: NVS_NR_hRARa_Agonist: NovaScreen (NVS) Nuclear Receptor Binding Assay for human Retinoic Acid Alpha Receptor Agonism (RAR) (AID 2283361)
Sequence of Retinoic acid receptor alpha (Homo sapiens) (P10276 whole entry, looked up): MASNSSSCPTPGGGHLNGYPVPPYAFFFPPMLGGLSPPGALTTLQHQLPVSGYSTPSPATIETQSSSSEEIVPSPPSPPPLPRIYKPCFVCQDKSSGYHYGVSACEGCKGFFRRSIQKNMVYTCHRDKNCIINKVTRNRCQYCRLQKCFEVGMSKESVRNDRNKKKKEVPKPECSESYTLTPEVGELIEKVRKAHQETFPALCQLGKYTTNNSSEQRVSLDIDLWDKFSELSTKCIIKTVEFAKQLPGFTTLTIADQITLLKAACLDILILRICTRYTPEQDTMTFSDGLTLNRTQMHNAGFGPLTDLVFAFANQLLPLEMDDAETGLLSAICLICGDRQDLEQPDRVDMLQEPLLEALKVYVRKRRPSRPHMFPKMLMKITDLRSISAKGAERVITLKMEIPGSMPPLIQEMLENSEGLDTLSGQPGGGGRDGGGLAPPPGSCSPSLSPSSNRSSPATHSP
Outline: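 Cell-free TR-FRET binding readout with extracted receptor protein, read 2 hours after dosing; gain-of-signal fitted relative to DMSO. Screened in duplicate at 25 uM, actives then run in concentration-response.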

[9] = biological target: mouse Peroxisome Proliferator-activated Receptor gamma (PPARg), Pparg (gene 19016) (UniProt P37238); assay: ATG_mPPARg_XSP2: Attagene TRANS-FACTORIAL Multi-Species (XSP2) HepG2 Assay for mouse Peroxisome Proliferator-activated Receptor gamma (PPARg) (AID 2283830);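 note: hits are gains in reporter mRNA above DMSO so AC50 marks activation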
Outline: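 HepG2 cells transiently transfected with GAL4-UAS reporter units for chimeric NR-Gal4 proteins including mouse PPARg, exposed 24 h; medium contained 3 nM 6-alpha-fluorotestosterone and 1.5 nM norgestrel. Reporter mRNA quantified by RT-PCR, HpaI digestion and capillary electrophoresis, vs DMSO.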

[10] = biological target: zebrafish Thyroid Hormone Receptor alpha (TRa), thraa (gene 30670) (UniProt Q98867); assay: ATG_zfTRa_XSP2: Attagene TRANS-FACTORIAL Multi-Species (XSP1) HepG2 Assay for zebrafish Thyroid Hormone Receptor alpha (TRa) (AID 2283832);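 note: actives raise zebrafish TRa-Gal4 reporter transcript above DMSO baseline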
Sequence of zebrafish Thyroid Hormone Receptor alpha (TRa), thraa (gene 30670) (Q98867 whole entry, looked up, the tested form may be a part): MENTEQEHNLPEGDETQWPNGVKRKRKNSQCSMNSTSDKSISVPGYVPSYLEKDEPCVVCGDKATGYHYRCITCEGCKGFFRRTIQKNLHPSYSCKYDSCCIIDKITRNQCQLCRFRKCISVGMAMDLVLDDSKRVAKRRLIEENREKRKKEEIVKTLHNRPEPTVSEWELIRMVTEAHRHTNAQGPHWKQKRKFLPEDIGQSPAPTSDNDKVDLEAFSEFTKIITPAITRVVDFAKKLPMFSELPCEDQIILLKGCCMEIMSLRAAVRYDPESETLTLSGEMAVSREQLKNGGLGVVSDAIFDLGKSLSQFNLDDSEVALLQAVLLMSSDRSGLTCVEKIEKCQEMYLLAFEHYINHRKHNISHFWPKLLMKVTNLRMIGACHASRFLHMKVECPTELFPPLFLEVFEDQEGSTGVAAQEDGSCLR
Outline: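 HepG2 cells transiently transfected with multiplexed GAL4-UAS reporter units expressing chimeric NR-Gal4 proteins; 24 h after dosing, reporter mRNA measured by RT-PCR, FAM labelling, HpaI digestion and capillary electrophoresis; gain of signal versus DMSO baseline.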

[11] = biological target: rat Thyrotropin Releasing Hormone Receptor (TRH), Trhr (gene 25570) (UniProt Q01717); assay: NVS_GPCR_rTRH: NovaScreen (NVS) G Protein-Coupled Receptor Assay for rat Thyrotropin Releasing Hormone Receptor (TRH) (AID 2283329);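 note: hit means lower bound tracer signal versus DMSO baseline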
Outline: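 Rat forebrain membranes; radioligand displacement at TRH receptor by filter-based scintillation counting, read 4 h after dosing. Duplicate single-point screen at 25 uM, actives rerun in concentration series; loss of signal relative to DMSO.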

[12] = biological target: AR (gene 367) (UniProt P10275); assay: ACEA_AR_agonist_80hr: ACEA Biosciences xCELLigence Real-Time Cell Analysis on Androgen Receptor Agonism for Proliferation (AID 2283783);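 note: hits increase impedance growth signal above DMSO baseline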
Sequence of AR (gene 367) (P10275 whole entry, looked up): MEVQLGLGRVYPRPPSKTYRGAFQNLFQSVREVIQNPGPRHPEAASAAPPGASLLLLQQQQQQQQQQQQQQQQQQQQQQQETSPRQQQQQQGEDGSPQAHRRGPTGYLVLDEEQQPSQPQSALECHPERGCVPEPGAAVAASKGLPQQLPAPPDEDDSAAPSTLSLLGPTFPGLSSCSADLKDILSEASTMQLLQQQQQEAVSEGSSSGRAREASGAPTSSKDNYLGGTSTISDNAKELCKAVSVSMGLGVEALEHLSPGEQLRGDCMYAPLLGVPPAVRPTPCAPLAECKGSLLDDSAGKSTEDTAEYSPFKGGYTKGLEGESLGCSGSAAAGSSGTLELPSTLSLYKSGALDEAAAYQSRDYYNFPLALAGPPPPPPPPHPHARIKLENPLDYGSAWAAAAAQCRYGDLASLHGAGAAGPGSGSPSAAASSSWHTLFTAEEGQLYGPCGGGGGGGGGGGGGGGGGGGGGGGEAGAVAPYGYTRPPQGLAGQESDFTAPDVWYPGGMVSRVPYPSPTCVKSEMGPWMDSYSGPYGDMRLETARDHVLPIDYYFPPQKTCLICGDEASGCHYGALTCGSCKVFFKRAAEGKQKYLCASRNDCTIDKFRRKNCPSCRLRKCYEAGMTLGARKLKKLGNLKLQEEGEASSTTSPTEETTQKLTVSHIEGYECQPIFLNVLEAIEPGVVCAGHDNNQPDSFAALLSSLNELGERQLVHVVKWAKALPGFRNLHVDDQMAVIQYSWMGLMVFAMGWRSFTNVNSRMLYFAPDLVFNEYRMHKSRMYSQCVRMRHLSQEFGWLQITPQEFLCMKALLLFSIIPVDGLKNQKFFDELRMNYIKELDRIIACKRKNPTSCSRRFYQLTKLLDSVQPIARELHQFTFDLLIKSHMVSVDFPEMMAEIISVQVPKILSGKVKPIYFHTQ
Outline: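 Proliferation of 22Rv1 prostate cancer cells tracked by electrical impedance, endpoint taken at 80 hours after dosing. Eight-point 1:4 dilutions from 100 uM maximum final, duplicate; testosterone and MG132 as positive controls, assay media as negative.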

[13] = biological target: Nucleoli Translocation, AR (gene 367) (UniProt P10275); assay: UPITT_HCI_U2OS_AR_TIF2_Nucleoli_Antagonist: University of Pittsburgh U2OS Androgen Receptor-Transcriptional Intermediary Factor 2 (AR-TIF2) Antagonism High Content Imaging Assay for Nucleoli Translocation (AID 2283997)
Sequence of Nucleoli Translocation, AR (gene 367) (P10275 whole entry, looked up): as above
Outline: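 U2OS cells co-expressing red-fluorescent-tagged human AR and green-fluorescent-tagged TIF2, imaged by high-content microscopy for nucleolar red fluorescence. Antagonist mode against DHT; primary screen at 20 uM final (0.2% DMSO).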

[14] = biological target: THRB (gene 7068) (UniProt P10828); assay: TOX21_TRB_BLA_Antagonist_Followup_ratio: Tox21 Thyroid Hormone Receptor beta Antagonism Beta-lactamase (BLA) Follow-Up Assay, Ratio (AID 2283958)
Sequence of THRB (gene 7068) (P10828 whole entry, looked up, the tested form may be a part): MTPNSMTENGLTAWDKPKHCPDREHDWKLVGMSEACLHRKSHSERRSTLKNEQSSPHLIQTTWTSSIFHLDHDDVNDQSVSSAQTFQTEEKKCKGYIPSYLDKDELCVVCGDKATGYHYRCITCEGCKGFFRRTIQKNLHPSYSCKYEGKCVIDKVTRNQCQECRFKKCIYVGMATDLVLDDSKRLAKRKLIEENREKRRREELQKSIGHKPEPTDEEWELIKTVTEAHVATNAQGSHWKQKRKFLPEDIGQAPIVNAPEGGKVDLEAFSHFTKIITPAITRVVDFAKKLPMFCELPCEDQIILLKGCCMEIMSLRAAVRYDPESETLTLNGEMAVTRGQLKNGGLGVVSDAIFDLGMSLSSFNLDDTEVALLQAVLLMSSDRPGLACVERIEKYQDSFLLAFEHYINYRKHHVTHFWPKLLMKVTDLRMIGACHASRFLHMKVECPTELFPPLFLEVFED
Outline: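 GAL4-DBD/human TRβ-LBD fusion in GeneBLAzer UAS-bla HEK293T cells, 3,000 cells/well in phenol red-free DMEM with 2% charcoal-stripped FBS; compounds at 11 concentrations in triplicate, 18 h at 37C. CCF4-AM substrate 2 h, 460:530 nm ratio relative to DMSO.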

[15] = TOX21_TRB_BLA_Antagonist_Followup_viability: Viability Assessment in the Tox21 Thyroid Hormone Receptor beta Antagonism Beta-lactamase (BLA) Follow-Up Assay (AID 2283961)
Outline: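 In the same wells as the reporter read, cell health was gauged by CellTiter-Glo ATP luminescence, with signal loss indicating reduced viability. Cells had been exposed to test compounds for 18 h.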

[16] = biological target: Retinoic acid receptor RXR-alpha (Homo sapiens) (UniProt P19793); assay: TOX21_TR_RXR_BLA_Antagonist_Followup_ratio: Tox21 Thyroid Hormone Receptor beta Retinoid X Receptor alpha (RXRa) Antagonism Beta-lactamase (BLA) Follow-Up Assay, Ratio (AID 2283972)
Outline: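 Compounds were tested in triplicate at 11 concentrations on RXRa-bla HEK293T cells for 16 h. Substrate cleavage ratio, normalized to DMSO, gave the endpoint.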

[17] = TOX21_PR_BLA_Followup_Agonist_viability: Viability Assessment in the Tox21 HEK293 Progesterone Receptor (PR) Agonism Beta-lactamase Follow-Up Assay (AID 2283935);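 note: signal loss means lower viability so actives are cytotoxic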
Outline: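 PR-UAS-bla HEK293T cells in 2% charcoal-stripped FBS medium, compound added after 6 hr plating, 16 hr at 37C/5% CO2. After bla FRET read, CellTiter-Glo added; luminescence read after 30 min at room temperature; signal loss marks cytotoxicity.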

[18] = TOX21_PR_BLA_Followup_Antagonist_viability: Viability Assessment in the Tox21 HEK293 Progesterone Receptor (PR) Antagonism Beta-lactamase Follow-Up Assay (AID 2283936);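 note: hits lower the luminescence signal meaning cytotoxicity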
Outline: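 PR-UAS-bla HEK293T cells (3,000/well, 2% charcoal-stripped FBS) given compound plus R5020 agonist, 16 h at 37C. CellTiter-Glo added after bla read, 30 min at room temperature; luminescence loss indicates cytotoxicity.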

[19] = TOX21_PR_LUC_Followup_Antagonist_viability: Viability Assessment in the Tox21 HEK293 Progesterone Receptor (PR) Antagonism Luciferase Follow-Up Assay (AID 2283940)
Outline: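 HEK293-PR-A-luc cells, precultured 5 days in assay medium with 10% charcoal-stripped FBS, were seeded at 3,000 cells/well, treated with compounds in DMSO for 16 h at 37C, and viability was read as cellular ATP by CellTiter-Glo luminescence.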

[20] = TOX21_PR_LUC_Followup_Agonist_viability: Viability Assessment in the Tox21 HEK293 Progesterone Receptor (PR) Agonism Luciferase Follow-Up Assay (AID 2283941);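 note: loss of signal means cytotoxicity so actives lower viability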
Outline: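 HEK293-PR-A-luc cells, pre-cultured 5 days in 10% charcoal-stripped FBS, were seeded at 3,000 cells/well, rested 5 h at 37C, then given compound in DMSO for 16 h at 37C. Cellular ATP was read by CellTiter-Glo luminescence; signal loss indicates cytotoxicity.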

Q: Which AC50 [1] does the source give for CN(C)CCC(c1ccc(Cl)cc1)c1ccccn1 (stereo not given) here?
A: 19.9 µM (active)

Q: What about the AC50 [2] of the same compound?
A: 13.9 µM (active)

Q: What about the AC50 [3] of the same compound?
A: 3.05 µM (active)

Q: What about the AC50 [4] of the same compound?
A: 2.95 µM (active)

Q: And the outcome [5]?
A: inactive

Q: Which AC50 [6] does the source give for CC1(C)S[C@@H]2[C@H](NC(=O)[C@H](N)c3ccccc3)C(=O)N2[C@H]1C(=O)O here?
A: 8.24 µM (active)

Q: For CC(C)CC(=O)CC(C)CC(C)C (stereo not given), which outcome [7] is on record?
A: inactive

Q: Which results are given for Cc1cc(O)cc(C)c1Cl?
A: outcome [8]: inactive; AC50 [9]: 72.9 µM (active); outcome [9]: inactive; AC50 [10]: 100 µM (active); outcome [10]: inactive

Q: For Cc1cc(C)c(S(=O)(=O)O)cc1N=Nc1cc(S(=O)(=O)O)c2ccccc2c1O, which outcome [11] is on record?
A: inactive

Q: And the outcome [12]?
A: inactive

Q: What about the outcome [13] of the same compound?
A: inactive

Q: For CC(C)n1c(/C=C/[C@@H](O)C[C@@H](O)CC(=O)O)c(-c2ccc(F)cc2)c2ccccc21, which outcome [14] is on record?
A: inactive

Q: What about the outcome [15] of the same compound?
A: inactive

Q: What about the outcome [16] of the same compound?
A: inactive

Q: What does the source list for C[C@H]1C[C@H]2[C@@H]3CCC4=CC(=O)C=C[C@]4(C)[C@@]3(F)[C@@H](O)C[C@]2(C)[C@@]1(O)C(=O)CO?
A: outcome [17]: inactive; outcome [18]: inactive; outcome [19]: inactive; outcome [20]: inactive

Q: For Cc1cc2nc3c(=O)[nH]c(=O)nc-3n(C[C@H](O)[C@H](O)[C@H](O)CO)c2cc1C, which AC50 [8] is on record?
A: 6.52 µM (active)

Q: With O=C(C(=O)c1ccccc1)c1ccccc1 as the compound, how does the AC50 [3] read?
A: 3.77 µM (active)

Q: With NC(N)=Nc1nc(CSCCC(N)=NS(N)(=O)=O)cs1 as the compound, how does the outcome [5] read?
A: inactive

Q: Which outcome [12] does the source give for CO[Si](CCCNCCN)(OC)OC here?
A: inactive

Q: For O=C(c1ccccc1)c1ccccc1O, which outcome [13] is on record?
A: inactive

Q: For c1cc[c]([Bi]([c]2ccccc2)[c]2ccccc2)cc1, which outcome [17] is on record?
A: inactive

Q: What about the outcome [18] of the same compound?
A: inactive

Q: What about the outcome [19] of the same compound?
A: inactive

Q: And the outcome [20]?
A: inactive

Q: With CCCCCCCCCC/C=C/C1CC(=O)OC1=O (stereo not given) as the compound, how does the AC50 [7] read?
A: 45.4 µM (active)

Q: Which AC50 [1] does the source give for CC[N+](CC)(CC(=O)Nc1c(C)cccc1C)Cc1ccccc1 here?
A: 3.7 µM (active)

Q: What about the AC50 [2] of the same compound?
A: 18.7 µM (active)

Q: What about the outcome [4] of the same compound?
A: inactive

Q: Which outcome [11] does the source give for O=C(Oc1ccccc1)c1ccccc1 here?
A: inactive

Q: With CCCCCCCCCCCCCCCCCC[N+](C)(C)C as the compound, how does the AC50 [6] read?
A: 7.9 µM (active)

Q: With Cc1oc(C)c(C(=O)Nc2ccccc2)c1C as the compound, how does the outcome [14] read?
A: inactive

Q: What about the outcome [15] of the same compound?
A: inactive

Q: What about the outcome [16] of the same compound?
A: inactive
